# Experimental data reported in PubChem BioAssay (NCI).
# Compounds without any hit were thinned out: in the full panel of roughly 83,000, 20% have a hit.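 48-hour exposure, single concentration, 96-well plates; percent growth endpoint where 0 means no net growth. Active: below 10.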 A number with no mark means an inactive call. Active and inactive are the calls of the source.
# System: MDA-MB-468 breast
# Assay: NCI-60 one-dose screen, 48 h (100 = growth as untreated, 0 = no growth, -100 = all killed)
# Conditions: 10 µM unless noted
row,SMILES,growth
1,O=[N+]([O-])CC(c1ccccc1F)c1c[nH]c2ccccc12 (centres undefined),44%
2,COc1ccc(NC(=O)CSc2nnc(-c3cc(-c4ccccc4)nc4ccccc34)n2-c2ccccc2)cc1,97.3%
3,Cc1cc(NCCCN(C)C)c2ccc3c(ccc4c(NCCCN(C)C)cc(C)nc43)c2n1,-88.9% (active)
4,O=C(Nc1cccc(C2=NCCN2)c1)c1cccc(C(=O)Nc2cccc(C3=NCCN3)c2)c1,90.8%
5,O=S(=O)(NCCNc1nccc(-c2c(-c3cccc(O)c3)nc3occn23)n1)c1ccccc1,88.4%
6,COc1ccc(Nc2c3ccccc3nc3ccccc23)cc1,14.1%
7,COc1cc(/C=C\c2cc(/C=C\c3ccc(O)c(OC)c3)n(C(=O)CNc3ccccc3OC)n2)ccc1O,95.8%
8,O=S(=O)(NCCNc1cc(-c2cn(-c3ccccc3)nc2-c2cccc(O)c2)ccn1)c1cccc(F)c1,15.2%
9,CSc1nc(N)c2[nH]c(-c3cc4ccccc4[nH]c3=O)nc2n1,1.87% (active)
10,CCOC(=O)C1CCCN1C(=O)C1(NC(C)=O)CCCC1 (centres undefined),98.9%
11,COC(=O)c1cc(C(=O)OC)cc([N+](=O)[O-])c1,107%
12,COC(=O)[C@H](CSC)N(C)C(=O)[C@@H]1CSSC[C@@H](NC(=O)c2nc3ccccc3cc2O)C(=O)NCC(=O)N1C,61.3%
13,N#Cc1ccc(N2Cc3cc(Cl)ccc3OC3=C2C(=O)N(Cc2ccccc2)C3=O)cc1,-64.2% (active)
14,CCn1cc(C(=O)O)c(=O)c2cc(F)c(N3CCN(S(=O)(=O)c4cccc5ccccc45)CC3)cc21,4.79% (active)
